# High-throughput results: PubChem BioAssay, National Center for Advancing Translational Sciences (NCATS)
# VDR inh: blocks the human vitamin D receptor; VDR-SRC2-3 peptide fluorescence polarization, 2 h; hit rate 0.93% among 400,000; Potency, µM, actives largely listed as inhibitors
#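 Fluorescence polarization assay measuring small-molecule disruption of VDR binding to the coregulator peptide SRC2-3. Compounds were pin-transferred (23 nl) into the reagent mix and incubated 2 h at room temperature before reading.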
# PLK1 PBD inh: PLK1 (human) polo-box domain binding inhibition | hit rate 2.8% among 360,000 | AID 720504 | P53350 | Potency, µM, most hits filed as inhibitors | Plk1 PBD binding of FITC phosphopeptide, fluorescence polarization; also: series mostly up to about 57 µM; nearly all actives have a fitted effect of over 65% in size
# USP1 inh: blocks the human USP1/UAF1 deubiquitinase complex | O94782 | recombinant USP1/UAF1, Ub-Rhodamine cleavage fluorescence | Potency, µM (doses to about 57.1 µM), usual class: inhibitors | hit rate 0.23% among 390,000 | AID 743255; also: nearly all actives have a fitted effect of over 60% in size
#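 Step one: compound is pinned into 1nM USP1/UAF1 in HEPES pH 7.8 buffer with TCEP. Step two: 15 min room-temperature incubation. Step three: Ub-Rho (150nM final) starts cleavage, tracked by fluorescence over six one-minute reads.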
# GALK inhibitor: inhibitors of human galactokinase; P51570; Potency, µM (doses to about 57.5 µM), actives largely listed as inhibitors; AID 1868; hit rate 0.007% among 270,000; Purified GALK, Kinase-Glo residual ATP luminescence
# Target sequence (P51570 whole entry, looked up): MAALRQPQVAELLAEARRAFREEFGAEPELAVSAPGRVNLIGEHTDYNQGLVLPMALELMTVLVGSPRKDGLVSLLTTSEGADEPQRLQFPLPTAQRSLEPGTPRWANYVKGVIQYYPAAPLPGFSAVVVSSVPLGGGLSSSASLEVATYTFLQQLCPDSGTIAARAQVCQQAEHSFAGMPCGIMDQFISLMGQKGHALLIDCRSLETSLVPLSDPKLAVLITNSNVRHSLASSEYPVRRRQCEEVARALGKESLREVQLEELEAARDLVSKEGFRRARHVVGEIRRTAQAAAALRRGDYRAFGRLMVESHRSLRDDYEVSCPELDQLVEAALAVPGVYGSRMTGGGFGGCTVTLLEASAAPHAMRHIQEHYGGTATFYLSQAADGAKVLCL
#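 Luminescence from leftover ATP (Ultra-Glo luciferase/luciferin) served as read-out after a 1 h room-temperature reaction of 5 nM GALK with 35 uM ATP and 100 uM galactose.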
# Coupling enz: coupling enzyme interference in Giardia aldolase counter-screen; coupling enzyme system counterscreen, AmpLite Red fluorescence; activity change, negative = inhibition, % at 58.2 µM, hits read low; hit rate 0.67% among 290,000; in the data active = activity change below about -30%
#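 Counterscreen of the coupled detection system alone, without aldolase: glyceraldehyde-3-phosphate coupling enzymes plus AmpLite Red readout. Compounds at 57.5 uM final, 10 min RT preincubation, 20 min RT reaction, fluorescence 525/598 nm.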
# USP2a inh: inhibitors of human ubiquitin-specific protease USP2a; O75604; hit rate 0.01% among 330,000; USP2 core, Ub-CHOP2 coupled fluorogenic reporter, 485/531; Potency, µM (titrated, usually from 38.3 µM), most hits filed as inhibitors
#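 Cell-free coupled assay: 10nM USP2 core preincubated 30min RT with compound in Tris-HCl pH 8.0/CaCl2/CHAPS buffer, then 25nM Ub-CHOP2 and 25nM reporter substrate; fluorescence (Ex 485/Em 531) read after 60min RT, normalized to NEM inhibition, concentration-response curves fitted.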
# TbPYK inh: confirmation of Trypanosoma brucei pyruvate kinase inhibitors; shares compounds with PLK1 PBD inh; recombinant TbPYK, Kinase-Glo ATP luminescence; Potency, µM (doses to about 76.9 µM), hits mostly inhibitors; hit rate 67% among 890; AID 720569; also: nearly all actives have a fitted effect of over 70% in size
# TbPYK orthogonal: orthogonal confirmation of Trypanosoma brucei pyruvate kinase inhibitors | AID 720584 | Potency, µM (top dose mostly 76.9 µM), usual class: inhibitors | hit rate 62% among 890 | shares compounds with PLK1 PBD inh | recombinant TbPYK, ADP-Glo luminescence, 60 min; also: nearly all actives have a fitted effect of over 75% in size
# Numbers stand for hits; i = inactive; ? = inconclusive; nt = not tested or not shown. A selection: hits, their analogues and other compounds. The true share with any hit is near 3.2%. Unless noted, calls follow the shape of the dose curve; as a rule, active = well fitted curve in the direction sought with a large enough effect; inconclusive = small, poorly fitted or top-dose-only effect, or another doubt; inactive = no such curve, though single readings can be large; an effect the other way counts as inactive or inconclusive.
SMILES,VDR inh,PLK1 PBD inh,USP1 inh,GALK inhibitor,Coupling enz,USP2a inh,TbPYK inh,TbPYK orthogonal
Fc1ccc(C[n+]2csc3ccccc32)cc1,40µM,12µM,i,i,i,i,7.9µM,13µM
O=C(CCNS(=O)(=O)c1ccccc1C(F)(F)F)NNC(=O)C1COc2ccccc2O1 (stereo unspecified),i,i,i,nt,nt,i,nt,nt
CCOC(=O)c1c(NC(=O)c2ccccc2Cl)sc2c1CCCC2,i,nt,?,nt,nt,nt,nt,nt
COc1cccc(C(c2sc3nc(C)nn3c2O)N2CCc3ccccc3C2)c1 (stereo unspecified),i,?,i,i,i,i,20µM,25µM
Cc1ccc(NNS(=O)(=O)c2ccc(C)cc2)cc1,?,3.77µM,i,i,nt,i,8.91µM,?
Cc1nc(C)c(-c2ccc(SCC(=O)Nc3ccc(F)cc3F)nn2)s1,i,i,i,i,nt,i,nt,nt
O=C(O)/C=C/c1ccccc1,i,nt,nt,nt,nt,nt,nt,nt
CCCCn1nc(C(=O)NC2CCCCCC2)c2ccccc2c1=O,i,i,i,nt,nt,i,nt,nt
Nc1nc(=S)c2[nH]c(=S)[nH]c2[nH]1,i,?,i,nt,nt,nt,nt,nt
COc1ccc(N2CSC3=C(C#N)C(c4cc(OC)c(OC)cc4OC)CC(=O)N3C2)c(OC)c1 (stereo unspecified),45µM,12µM,?,i,-48,i,0.63µM,2.8µM
Cc1ccc(CN(C)C(=O)c2ccccc2Oc2ccccc2)o1,?,i,i,i,i,i,20µM,25µM
Cc1cccc(NC2=C(NC(=O)c3ccccc3)C(=O)c3ccccc3C2=O)c1,?,?,?,i,-41,i,14µM,11µM
CCOc1cc(N2CCOCC2)c(OCC)cc1NC(=O)c1cc(C)cc(C)c1,i,i,i,i,i,i,nt,nt
N=C1SC(CC(=O)Nc2ccc([N+](=O)[O-])cc2)C(=O)N1c1ccccc1 (stereo unspecified),i,i,i,i,i,i,nt,nt
CCOC(=O)CN=C1CC(C)(C)CC2=C1Sc1ncnc(N(C)C)c1N2,i,i,i,i,-47.4,i,20µM,14.1µM
CCOC(=O)Cc1nnc(NC(=O)CSc2ccc(C)cc2)s1,i,i,i,i,i,i,nt,nt
CC(=O)c1cccc(OCc2cc(C(=O)N(C)Cc3ccc(C)o3)no2)c1,?,i,i,i,i,i,14µM,35µM
Cc1cc(C2=NNC(=Nc3ccccc3)SC2)c(C)n1C,i,i,i,i,i,i,?,14µM
O=C(O)/C=C/C(=O)NNC(=O)c1cc(-c2ccccc2)n[nH]1,?,30µM,i,i,i,i,?,?
c1ccc(-c2nc(-c3ccco3)cs2)nc1,?,?,i,i,i,i,i,i
COc1ccc(N2CSC3=C(C#N)C(c4ccc(OC)c(OC)c4)CC(=O)N3C2)c(OC)c1 (stereo unspecified),32µM,7.5µM,?,i,-43,i,0.79µM,5µM
CCOc1nc(Nc2ccccc2F)nc(OCC)n1,i,i,i,i,i,i,nt,nt
O=S(=O)(/N=S1\CC=CCN1S(=O)(=O)c1ccccc1)c1ccccc1 (stereo unspecified),nt,3.4µM,?,nt,nt,nt,0.5µM,1.4µM
CCOC(=O)C1=C(N)OC(C)=C(C#N)C1c1ccco1 (stereo unspecified),i,i,i,i,i,i,nt,nt
COc1ccc(S(=O)(=O)N(C(C)=O)c2ccc3oc(=O)sc3c2)cc1,79µM,i,i,i,i,i,?,16µM
SMILES,VDR inh,PLK1 PBD inh,USP1 inh,GALK inhibitor,Coupling enz,USP2a inh,TbPYK inh,TbPYK orthogonal
Cc1ccc(/C=C/C(=O)Nc2cccnc2)o1,i,?,i,i,i,i,28µM,40µM
C/C=C(/C)C(=O)O[C@@H]1c2c(ccc3ccc(=O)oc23)OC(C)(C)[C@@H]1OC(=O)/C(C)=C\C,i,i,i,nt,i,i,nt,nt
O=C1CN(C(=O)COC(=O)c2cc(S(=O)(=O)N3CCOCC3)ccc2Cl)c2ccccc2N1,i,i,i,i,i,i,nt,nt
COC(=O)CSC1=C(C#N)C(=O)NC2(CCCCC2)S1,?,i,i,i,i,i,nt,nt
CCOc1ccccc1N1CSC2=C(C#N)C(c3c(OC)ccc4ccccc34)CC(=O)N2C1 (stereo unspecified),?,19µM,i,i,-49,i,1.4µM,1.8µM
O=c1[nH][nH]c(-c2ccccc2O)c1C(C[N+](=O)[O-])c1ccc(Br)cc1 (stereo unspecified),?,?,i,i,i,i,nt,nt
Cc1onc(-c2ccccc2)c1C(=O)N/N=C/C=C/c1ccccc1,i,i,i,i,i,i,nt,nt
CC1CCCN(C(=O)c2nn(C)c3c2CSc2ccccc2-3)C1 (stereo unspecified),i,?,i,nt,i,i,7.94µM,10µM
Cc1ccc(C(=O)O/N=C(\N)c2ccccn2)c(Cl)c1,i,i,i,i,i,i,15.8µM,i
COc1cc(/C=C/c2sc3ccccc3[n+]2CCCS(=O)(=O)[O-])ccc1O,i,i,25µM,?,-34,i,16µM,i
O=C(Cn1cc(S(=O)(=O)Cc2ccc([N+](=O)[O-])cc2)c2ccccc21)N1CCOCC1,i,i,i,i,nt,i,16µM,25µM
Cc1ccccc1-n1ncc2c1CC(C)(C)CC2NC(=O)c1ccncc1 (stereo unspecified),i,i,i,i,nt,i,nt,nt
C=CCNC(=O)c1c(O)c2cccc3c2n(c1=O)CCC3,i,i,i,i,i,i,nt,nt
COC(=O)c1cc(Cc2ccc(N)c(C(=O)OC)c2)ccc1N,i,i,i,i,i,i,nt,nt
Cc1c(CBr)[n+](=O)c2c(n1[O-])C(Br)CCC2Br (stereo unspecified),35µM,27µM,i,i,i,i,1.1µM,3.5µM
CCn1c(C(=O)NCc2cccnc2)cc2sc(Cl)cc21,i,i,i,i,i,i,?,?
Cc1ccc(/C=C/C(=O)NCCc2ccccc2)o1,71µM,27µM,i,i,i,i,?,?
CCN(CC)c1ccc(N=C2C(=O)Nc3ccccc32)cc1,?,i,31.6µM,nt,i,i,?,i
O=C(COc1ccc(F)cc1)OCCN1CCOCC1,i,i,i,i,i,i,nt,nt
CCOc1cc(/C=N/NC(=O)c2ccccn2)ccc1OC(=O)c1cccs1,i,i,i,i,i,i,nt,nt
CCOC(=O)c1ccc(N2N=C(C)/C(=C/C=C/c3ccco3)C2=O)cc1,i,i,i,i,i,i,nt,nt
